Laboratory results taken from PubChem BioAssay (EPA / NIEHS).
Active and inactive are the calls of the source. How the source made its calls: active means hit-call score of the fitted dose curve at least 0.9, where 1 is the maximum; inactive means score below 0.9.

Key:
Details in all cases: mRNA level, 48 h; actives raise or lower the signal
[1] = read-out: Bcl-2 (BAD) gene, BAD (gene 572); test: LTEA_HepaRG_BAD: Life Technologies and Expression Analysis (LTEA) Assay for Bcl-2 (BAD) gene using HepaRG (AID 2283469)
How it was run: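 BAD transcript change, measured by qRT-PCR against three housekeeping genes and fitted in both directions relative to 0.5% DMSO, after 48 h chemical treatment of human HepaRG liver cells at concentrations up to 100 uM.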

[2] = read-out: Bcl-2 (BAX) gene, BAX (gene 581); test: LTEA_HepaRG_BAX: Life Technologies and Expression Analysis (LTEA) Assay for Bcl-2 (BAX) gene using HepaRG (AID 2283470)
How it was run: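 Differentiated HepaRG cells exposed 48 h in serum-free induction medium, eight half-log concentrations from 100 uM, in duplicate, 0.5% DMSO vehicle. BAX mRNA by TaqMan qRT-PCR, normalised to ACTB, GAPDH and POLR2A.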

[3] = read-out: adenosine kinase (ADK) gene, ADK (gene 132); test: LTEA_HepaRG_ADK: Life Technologies and Expression Analysis (LTEA) Assay for adenosine kinase (ADK) gene using HepaRG (AID 2283471)
How it was run: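 Differentiated HepaRG cells dosed 48 h in serum-free induction medium, 0.5% DMSO vehicle, eight half-log concentrations from 100 uM, in duplicate. ADK mRNA by TaqMan qRT-PCR normalised to ACTB, GAPDH, POLR2A; bidirectional fit versus DMSO.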

BCL2L11 (gene 10018) = test: LTEA_HepaRG_BCL2L11: Life Technologies and Expression Analysis (LTEA) Assay for Bcl-2 (BCL2L11) gene using HepaRG (AID 2283473)
How it was run: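 Differentiated human HepaRG cells in serum-free induction medium were exposed in duplicate for 48 h to eight concentrations (top 100 uM, half-log steps, 0.5% DMSO). BCL2L11 mRNA was quantified by TaqMan qRT-PCR, normalized to ACTB/GAPDH/POLR2A, bidirectional fit versus DMSO.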

[4] = read-out: Apolipoprotein A-V (APOA5) gene, APOA5 (gene 116519); test: LTEA_HepaRG_APOA5: Life Technologies and Expression Analysis (LTEA) Assay for Apolipoprotein A-V (APOA5) gene using HepaRG (AID 2283474)
How it was run: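 Differentiated human HepaRG cells were exposed in duplicate for 48 h to eight half-log concentrations from 100 uM in 0.5% DMSO. APOA5 mRNA was quantified by TaqMan qRT-PCR, normalized to ACTB, GAPDH and POLR2A, and fitted bidirectionally against DMSO.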

[5] = read-out: Apoptosis regulator Bcl-2 (Homo sapiens) (UniProt P10415); test: LTEA_HepaRG_BCL2: Life Technologies and Expression Analysis (LTEA) Assay for Bcl-2 gene using HepaRG (AID 2283475)
How it was run: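 Differentiated human HepaRG cells in serum-free induction medium exposed 48 h, in duplicate, to 8-point half-log series from 100 uM in 0.5% DMSO. BCL2 mRNA by qRT-PCR (TaqMan/Fluidigm), normalized to ACTB, GAPDH, POLR2A; bidirectional fit against DMSO.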

[6] = read-out: Bcl-2 (BID) gene, BID (gene 637); test: LTEA_HepaRG_BID: Life Technologies and Expression Analysis (LTEA) Assay for Bcl-2 (BID) gene using HepaRG (AID 2283476)
How it was run: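 Gene expression by qRT-PCR in HepaRG cells after 48 h exposure, duplicate wells, eight half-log concentrations topping at 100 uM in 0.5% DMSO. Normalized to ACTB, GAPDH, POLR2A; bidirectional fitting relative to DMSO.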

Caspase-3 (Homo sapiens) = Caspase-3 (Homo sapiens) (UniProt P42574); test: LTEA_HepaRG_CASP3: Life Technologies and Expression Analysis (LTEA) Assay for cysteine-aspartic acid protease (CASP3) using HepaRG (AID 2283477)
Caspase-3 (Homo sapiens), sequence (P42574 whole entry, looked up): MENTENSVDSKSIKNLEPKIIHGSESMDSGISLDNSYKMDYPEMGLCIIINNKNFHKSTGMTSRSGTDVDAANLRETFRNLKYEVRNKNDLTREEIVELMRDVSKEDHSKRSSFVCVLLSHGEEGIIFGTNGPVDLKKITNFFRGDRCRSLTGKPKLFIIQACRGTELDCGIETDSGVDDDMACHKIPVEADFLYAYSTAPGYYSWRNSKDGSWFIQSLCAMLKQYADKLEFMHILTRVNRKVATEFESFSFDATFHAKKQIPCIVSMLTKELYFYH
How it was run: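 Differentiated human HepaRG cells in serum-free induction medium were exposed 48 h to 8-point half-log concentrations from 100 uM (0.5% DMSO vehicle). CASP3 mRNA was measured by qRT-PCR, normalised to ACTB, GAPDH and POLR2A, with bidirectional fitting against DMSO.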

[7] = read-out: Cytochrome P450 (CYP24A1), CYP24A1 (gene 1591); test: LTEA_HepaRG_CYP24A1: Life Technologies and Expression Analysis (LTEA) Assay for Cytochrome P450 (CYP24A1) using HepaRG (AID 2283478)
How it was run: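 Differentiated HepaRG cells, pre-cultured 48 h, were exposed in duplicate for 48 h in serum-free induction medium to 8 half-log concentrations (top 100 uM, 0.5% DMSO). CYP24A1 mRNA was quantified by TaqMan qRT-PCR, normalized to ACTB/GAPDH/POLR2A, fitted bidirectionally versus DMSO.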

[8] = read-out: Cytochrome P450 (CYP1A2), CYP1A2 (gene 1544); test: LTEA_HepaRG_CYP1A2: Life Technologies and Expression Analysis (LTEA) Assay for Cytochrome P450 (CYP1A2) using HepaRG (AID 2283479)
How it was run: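 Differentiated human HepaRG cells in serum-free induction medium were exposed in duplicate for 48 h to 8-point half-log concentrations up to 100 uM in 0.5% DMSO. CYP1A2 mRNA measured by qRT-PCR, normalized to ACTB, GAPDH, POLR2A; bidirectional fit vs DMSO.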

[9] = read-out: cysteine-aspartic acid protease (CASP8), CASP8 (gene 841); test: LTEA_HepaRG_CASP8: Life Technologies and Expression Analysis (LTEA) Assay for cysteine-aspartic acid protease (CASP8) using HepaRG (AID 2283480)
How it was run: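 HepaRG, 48 h exposure, duplicate wells; 8 conc, half-log from 100 uM, 0.5% DMSO. Serum-free induction medium. CASP8 mRNA by TaqMan qRT-PCR, norm. ACTB/GAPDH/POLR2A; gain/loss fitted vs DMSO.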

[10] = read-out: Cytochrome P450 (CYP2B6), CYP2B6 (gene 1555); test: LTEA_HepaRG_CYP2B6: Life Technologies and Expression Analysis (LTEA) Assay for Cytochrome P450 (CYP2B6) using HepaRG (AID 2283481)
How it was run: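 Differentiated HepaRG cells, serum-free induction medium, exposed 48 h in duplicate to 8-point half-log concentrations from 100 uM in 0.5% DMSO. CYP2B6 mRNA by qRT-PCR, normalized to ACTB, GAPDH, POLR2A; bidirectional fit versus DMSO.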

[11] = read-out: Cytochrome P450 2C19 (Homo sapiens) (UniProt P33261); test: LTEA_HepaRG_CYP2C19: Life Technologies and Expression Analysis (LTEA) Assay for CYP2C19 using HepaRG (AID 2283482)
How it was run: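 Differentiated human HepaRG cells were exposed for 48 h in serum-free induction medium to 8 concentrations (top 100 uM, half-log steps, 0.5% DMSO). CYP2C19 mRNA was measured by qRT-PCR, normalized to ACTB/GAPDH/POLR2A, and fitted bidirectionally against DMSO.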

CYP2C8 (gene 1558) = test: LTEA_HepaRG_CYP2C8: Life Technologies and Expression Analysis (LTEA) Assay for CYP2C8 using HepaRG (AID 2283483)
How it was run: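 CYP2C8 mRNA induction or loss, by qRT-PCR normalized to ACTB/GAPDH/POLR2A, is read in HepaRG cells after 48 h treatment. Concentrations run from 100 uM down in half-log dilutions, with 0.5% DMSO as vehicle and baseline.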

CYP2C9 (gene 1559) = test: LTEA_HepaRG_CYP2C9: Life Technologies and Expression Analysis (LTEA) Assay for CYP2C9 using HepaRG (AID 2283484)
How it was run: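 Cells plated 48 h, switched to serum-free induction medium, then treated in duplicate for 48 h at eight concentrations (max 100 uM, 0.5% DMSO). RNA then analysed by qRT-PCR for CYP2C9; curves fitted in both directions relative to DMSO.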

CYP2E1 (gene 1571) = test: LTEA_HepaRG_CYP2E1: Life Technologies and Expression Analysis (LTEA) Assay for CYP2E1 using HepaRG (AID 2283485)
How it was run: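 HepaRG cells, plated 48 h, then exposed 48 h in serum-free induction medium to eight half-log concentrations from 100 uM in 0.5% DMSO, duplicate. CYP2E1 mRNA by qRT-PCR, normalized to ACTB/GAPDH/POLR2A; bidirectional fit versus DMSO.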

CYP4A11 (gene 1579) = test: LTEA_HepaRG_CYP4A11: Life Technologies and Expression Analysis (LTEA) Assay for CYP4A11 using HepaRG (AID 2283486)
How it was run: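 Differentiated HepaRG cells, serum-free induction medium, exposed 48 h in duplicate to 8-point half-log series from 100 uM in 0.5% DMSO. CYP4A11 mRNA measured by qRT-PCR, normalized to ACTB, GAPDH, POLR2A; bidirectional fit versus DMSO.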

[12] = read-out: DNA damage-inducible transcript 3 (DDIT3), DDIT3 (gene 1649); test: LTEA_HepaRG_DDIT3: Life Technologies and Expression Analysis (LTEA) Assay for DNA damage-inducible transcript 3 (DDIT3) using HepaRG (AID 2283488)
How it was run: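 HepaRG cells, 48 h after plating, exposed 48 h in serum-free induction medium to 8 half-log concentrations up to 100 uM in 0.5% DMSO, in duplicate. DDIT3 mRNA measured by TaqMan qRT-PCR, normalized to ACTB, GAPDH and POLR2A. Fitted bidirectionally against DMSO.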

[13] = read-out: Cytochrome P450 3A4 (Homo sapiens) (UniProt P08684); test: LTEA_HepaRG_CYP3A4: Life Technologies and Expression Analysis (LTEA) Assay for CYP3A4 using HepaRG (AID 2283487)
How it was run: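 Differentiated HepaRG cells in serum-free induction medium exposed in duplicate for 48 h to 8 half-log concentrations up to 100 uM in 0.5% DMSO. CYP3A4 mRNA measured by qRT-PCR normalized to ACTB, GAPDH and POLR2A; bidirectional fit versus DMSO.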

Cytochrome P450 3A4 (Homo sapiens), sequence (P08684 whole entry, looked up): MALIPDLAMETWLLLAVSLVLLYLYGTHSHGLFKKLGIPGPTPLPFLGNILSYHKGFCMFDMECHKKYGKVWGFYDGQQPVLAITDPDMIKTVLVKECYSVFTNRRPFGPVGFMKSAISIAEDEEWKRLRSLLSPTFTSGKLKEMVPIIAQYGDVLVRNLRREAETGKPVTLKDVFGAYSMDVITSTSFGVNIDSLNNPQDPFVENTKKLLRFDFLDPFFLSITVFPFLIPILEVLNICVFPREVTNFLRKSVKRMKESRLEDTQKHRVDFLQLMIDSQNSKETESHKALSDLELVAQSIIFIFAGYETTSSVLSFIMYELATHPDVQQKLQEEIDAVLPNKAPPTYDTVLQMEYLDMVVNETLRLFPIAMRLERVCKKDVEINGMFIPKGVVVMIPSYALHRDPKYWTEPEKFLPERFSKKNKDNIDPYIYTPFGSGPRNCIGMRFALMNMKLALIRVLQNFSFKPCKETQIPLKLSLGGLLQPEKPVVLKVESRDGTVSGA
Cytochrome P450 2C19 (Homo sapiens), sequence (P33261 whole entry, looked up): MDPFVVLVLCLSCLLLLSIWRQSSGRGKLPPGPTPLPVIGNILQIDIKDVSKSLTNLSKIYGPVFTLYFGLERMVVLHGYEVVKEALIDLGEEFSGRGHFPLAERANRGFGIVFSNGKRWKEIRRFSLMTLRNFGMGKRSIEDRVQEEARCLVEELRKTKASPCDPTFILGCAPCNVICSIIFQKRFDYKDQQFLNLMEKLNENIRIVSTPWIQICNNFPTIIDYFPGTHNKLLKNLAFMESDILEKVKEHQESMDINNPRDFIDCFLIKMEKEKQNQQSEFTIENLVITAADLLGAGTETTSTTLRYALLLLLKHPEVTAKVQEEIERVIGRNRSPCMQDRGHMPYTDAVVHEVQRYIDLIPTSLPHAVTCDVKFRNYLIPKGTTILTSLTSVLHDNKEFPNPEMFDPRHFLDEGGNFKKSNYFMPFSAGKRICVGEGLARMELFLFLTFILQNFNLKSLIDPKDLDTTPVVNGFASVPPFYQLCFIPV
Apoptosis regulator Bcl-2 (Homo sapiens), sequence (P10415 whole entry, looked up): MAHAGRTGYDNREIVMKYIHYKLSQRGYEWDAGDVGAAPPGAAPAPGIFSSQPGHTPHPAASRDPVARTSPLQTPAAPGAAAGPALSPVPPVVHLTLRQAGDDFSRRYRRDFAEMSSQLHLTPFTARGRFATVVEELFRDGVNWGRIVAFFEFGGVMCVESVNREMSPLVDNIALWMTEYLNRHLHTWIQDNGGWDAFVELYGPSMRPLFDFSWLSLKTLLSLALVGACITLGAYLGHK

## CC1(C)C(C=C(Cl)Cl)C1C(=O)OC(C#N)c1cccc(Oc2ccccc2)c1 (centres undefined)
[1]
  outcome: inactive
[2]
  outcome: inactive
[3]
  outcome: inactive
BCL2L11 (gene 10018)
  outcome: inactive
[4]
  outcome: inactive
[5]
  outcome: inactive
[6]
  outcome: inactive
Caspase-3 (Homo sapiens)
  outcome: inactive
[7]
  outcome: inactive
[8]
  AC50: 21.9 µM (active)
[9]
  outcome: inactive
[10]
  AC50: 9.35 µM (active)
[11]
  AC50: 23.7 µM (active)
CYP2C8 (gene 1558)
  outcome: inactive
CYP2C9 (gene 1559)
  outcome: inactive
CYP2E1 (gene 1571)
  AC50: 50.2 µM (active)
CYP4A11 (gene 1579)
  outcome: inactive
[12]
  outcome: inactive

## CC(C)C1(C)N=C(c2ncccc2C(=O)O)NC1=O (centres undefined)
[1]
  outcome: inactive
[2]
  outcome: inactive
[3]
  outcome: inactive
BCL2L11 (gene 10018)
  outcome: inactive
[4]
  outcome: inactive
[5]
  outcome: inactive
[6]
  outcome: inactive
Caspase-3 (Homo sapiens)
  outcome: inactive
[7]
  outcome: inactive
[8]
  outcome: inactive
[10]
  outcome: inactive
[11]
  outcome: inactive
CYP2C8 (gene 1558)
  outcome: inactive
CYP2C9 (gene 1559)
  outcome: inactive
CYP2E1 (gene 1571)
  outcome: inactive
CYP4A11 (gene 1579)
  outcome: inactive
[13]
  outcome: inactive
[12]
  outcome: inactive

## CNC(=O)Oc1cccc2ccccc12
[1]
  outcome: inactive
[2]
  outcome: inactive
[3]
  outcome: inactive
BCL2L11 (gene 10018)
  outcome: inactive
[4]
  outcome: inactive
[5]
  outcome: inactive
[6]
  outcome: inactive
Caspase-3 (Homo sapiens)
  outcome: inactive
[7]
  AC50: 0.0808 µM (active)
[8]
  outcome: inactive
[9]
  outcome: inactive
[10]
  AC50: 25.6 µM (active)
[11]
  outcome: inactive
CYP2C8 (gene 1558)
  outcome: inactive
CYP2C9 (gene 1559)
  outcome: inactive
CYP2E1 (gene 1571)
  outcome: inactive
CYP4A11 (gene 1579)
  outcome: inactive
[13]
  outcome: inactive
[12]
  outcome: inactive

## Cc1cc(C)nc(Nc2ccccc2)n1
[1]
  outcome: inactive
[2]
  outcome: inactive
[3]
  outcome: inactive
BCL2L11 (gene 10018)
  outcome: inactive
[4]
  outcome: inactive
[5]
  outcome: inactive
[6]
  outcome: inactive
Caspase-3 (Homo sapiens)
  outcome: inactive
[7]
  outcome: inactive
[8]
  AC50: 88.8 µM (active)
[10]
  AC50: 6.39 µM (active)
[11]
  outcome: inactive
CYP2C8 (gene 1558)
  outcome: inactive
CYP2C9 (gene 1559)
  outcome: inactive
CYP2E1 (gene 1571)
  outcome: inactive
CYP4A11 (gene 1579)
  AC50: 50 µM (active)
[13]
  outcome: inactive
[12]
  outcome: inactive

## CCNC(=O)NC(=O)C(C#N)=NOC
[1]
  outcome: inactive
[2]
  outcome: inactive
[3]
  outcome: inactive
BCL2L11 (gene 10018)
  outcome: inactive
[4]
  outcome: inactive
[5]
  outcome: inactive
[6]
  AC50: 0.234 µM (active)
Caspase-3 (Homo sapiens)
  outcome: inactive
[7]
  outcome: inactive
[8]
  outcome: inactive
[10]
  AC50: 3.37 µM (active)
[11]
  outcome: inactive
CYP2C8 (gene 1558)
  outcome: inactive
CYP2C9 (gene 1559)
  outcome: inactive
CYP2E1 (gene 1571)
  AC50: 50 µM (active)
CYP4A11 (gene 1579)
  outcome: inactive
[13]
  outcome: inactive
[12]
  AC50: 11.6 µM (active)

## O=c1n(Cl)c(=O)n(Cl)c(=O)n1Cl
[1]
  outcome: inactive
[2]
  outcome: inactive
[3]
  outcome: inactive
BCL2L11 (gene 10018)
  outcome: inactive
[4]
  outcome: inactive
[5]
  outcome: inactive
[6]
  outcome: inactive
Caspase-3 (Homo sapiens)
  outcome: inactive
[7]
  outcome: inactive
[8]
  AC50: 50 µM (active)
[10]
  outcome: inactive
[11]
  outcome: inactive
CYP2C8 (gene 1558)
  outcome: inactive
CYP2C9 (gene 1559)
  outcome: inactive
CYP2E1 (gene 1571)
  outcome: inactive
CYP4A11 (gene 1579)
  outcome: inactive
[13]
  outcome: inactive
[12]
  outcome: inactive
